About 7,900 targets were measured; listed, in parts, are those with a hit and a random draw of the rest. About 0.6% of all pairs of compound and target were hits.
Legend:
Experiment in all cases: log2 fold change, soluble protein after heating vs DMSO (PISA); higher = thermal stabilisation; K562 cells, 10 uM, 30 min; active = over 0.2 and 3.5 SD of the protein, either way, in both replicates (recomputed)
IRAK-1-4 Inhibitor I = compound: C1COCCN1CCN2C3=CC=CC=C3N=C2NC(=O)C4=CC(=CC=C4)[N+](=O)[O-] [IRAK-1-4 Inhibitor I]
How it was run: (§1)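 K562 cells at 2×10^6 cells/mL were exposed to 10 μM compound for 30 min, then aliquots were heated for 3 min across 48°C-58°C, pooled, and extracted in PBS containing 0.5% NP-40 at 4°C. The supernatant after 21,000xg for 90 min was taken as soluble protein and measured by TMTpro 16plex LC-MS/MS with channel sums equalised. Thermal stability is reported relative to control samples, with values from duplicates. Fold changes are given on a log2 scale.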

ibrutinib = compound: C=CC(=O)N1CCC[C@@H](n2nc(-c3ccc(Oc4ccccc4)cc3)c3c(N)ncnc32)C1 [ibrutinib]
How it was run: as §1

[1] = compound: CC(=O)c1cnc2ccc(-c3cc(Cl)c(O)c(Cl)c3)nc2c1N[C@H]1CC[C@H](CN(C)C)CC1
How it was run: as §1

ralimetinib = compound: CC(C)(C)Cn1c(N)nc2ccc(-c3[nH]c(C(C)(C)C)nc3-c3ccc(F)cc3)nc21 [ralimetinib]
How it was run: as §1

[2] = compound: CC(C)(O)CC(=O)NCCn1ccc2ncnc(Nc3ccc(Oc4cccc(C(F)(F)F)c4)c(Cl)c3)c21
How it was run: as §1

[3] = compound: CC(C)C1=C2N=C(C=C(N2N=C1)NCC3=CC=CC=C3)NCCCCCCN
How it was run: as §1

[4] = compound: CC(C)C[C@@H](C=O)NC(=O)[C@H](CC(C)C)NC(=O)[C@H](CC(C)C)NC(=O)OCc1ccccc1
How it was run: as §1

pinometostat = compound: CC(C)N(C[C@H]1O[C@@H](n2cnc3c(N)ncnc32)[C@H](O)[C@@H]1O)[C@H]1C[C@@H](CCc2nc3cc(C(C)(C)C)ccc3[nH]2)C1 [pinometostat]
How it was run: as §1

[5] = compound: CC1=C(C(CC(=O)N1)C2=CC=C(C=C2)C(F)(F)F)C(=O)NC3=C(C=C4C(=C3)C=NN4)F
How it was run: as §1

[6] = compound: CC1=C(C2=C(C=C1)C(=O)C3=CC=CC=C3N2CCCN)C
How it was run: as §1

[7] = compound: CC1=C(C=C(C=C1)NC(=O)C2=CC(=CC=C2)C(C)(C)C#N)NC3=CC4=C(C=C3)N=CN(C4=O)C
How it was run: as §1

[8] = compound: CC1=C(C=C(C=C1)NC(=O)C2=CC(=CC=C2)N(C)C)NC(=O)C3=CC=C(C=C3)O
How it was run: as §1

[9] = compound: CC1=CC=C(C=C1)SC2=C3C=C(SC3=CN=C2)C(=O)N
How it was run: as §1

[10] = compound: CC1=NC(=CC=C1)C2=C(N=C(N2)C(C)(C)C)C3=CC4=NC=CN=C4C=C3
How it was run: as §1

Nexturastat A = compound: CCCCN(Cc1ccc(C(=O)NO)cc1)C(=O)Nc1ccccc1 [Nexturastat A]
How it was run: as §1

vemurafenib = compound: CCCS(=O)(=O)Nc1ccc(F)c(C(=O)c2c[nH]c3ncc(-c4ccc(Cl)cc4)cc23)c1F [vemurafenib]
How it was run: as §1

[11] = compound: CCCS(=O)(=O)Nc1ccc(F)c(C(=O)c2c[nH]c3ncc(Cl)cc23)c1F
How it was run: as §1

[12] = compound: CCCc1cc(C)[nH]c(=O)c1CNC(=O)c1cc(-c2ccnc(N3CCN(C)CC3)c2)cc2c1cnn2C(C)C
How it was run: as §1

givinostat = compound: CCN(CC)Cc1ccc2cc(COC(=O)Nc3ccc(C(=O)NO)cc3)ccc2c1 [givinostat]
How it was run: as §1

barasertib = compound: CCN(CCCOc1ccc2c(Nc3cc(CC(=O)Nc4cccc(F)c4)[nH]n3)ncnc2c1)CCOP(=O)(O)O [barasertib]
How it was run: as §1

Measured: log2 fold change

GDI1 (UniProt P31150)
Chain of UniProt P31150 (P31150 whole entry, looked up): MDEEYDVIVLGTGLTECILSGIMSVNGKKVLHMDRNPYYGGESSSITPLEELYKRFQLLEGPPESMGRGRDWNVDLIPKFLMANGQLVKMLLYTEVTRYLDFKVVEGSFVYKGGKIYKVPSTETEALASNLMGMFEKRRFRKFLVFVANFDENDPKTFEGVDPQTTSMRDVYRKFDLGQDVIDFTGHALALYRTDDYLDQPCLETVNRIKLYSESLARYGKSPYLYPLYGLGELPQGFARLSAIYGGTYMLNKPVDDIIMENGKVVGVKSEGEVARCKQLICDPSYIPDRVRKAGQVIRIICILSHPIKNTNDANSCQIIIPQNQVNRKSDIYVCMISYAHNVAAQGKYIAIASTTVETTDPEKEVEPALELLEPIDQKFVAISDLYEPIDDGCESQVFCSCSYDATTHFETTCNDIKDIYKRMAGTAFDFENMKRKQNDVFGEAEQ
inactive: IRAK-1-4 Inhibitor I 0.034 | ibrutinib 0.018 | [1] -0.027 | ralimetinib -0.057 | [2] 0.009 | [3] 0.04 | [4] -0.012 | pinometostat -0.008 | [5] -0.022 | [6] 0.011 | [7] 0.007 | [8] 0.012 | [9] -0.003 | [10] 0.009 | Nexturastat A -0.051 | vemurafenib 0.015 | [11] -0.008 | [12] -0.027 | givinostat -0.032 | barasertib 0.012

FNTA (UniProt P49354)
inactive: IRAK-1-4 Inhibitor I 0.052 | ibrutinib 0.107 | [1] 0.081 | ralimetinib -0.05 | [2] -0.023 | [3] 0.016 | [4] -0.031 | pinometostat -0.018 | [5] -0.023 | [6] -0.074 | [7] -0.035 | [8] -0.009 | [9] 0.048 | [10] -0.011 | Nexturastat A -0.063 | vemurafenib -0.045 | [11] -0.047 | [12] 0.007 | givinostat -0.052 | barasertib 0.007

GOPC (UniProt Q9HD26)
inactive: IRAK-1-4 Inhibitor I -0.119 | ibrutinib -0.104 | [1] 0.03 | ralimetinib 0.259 | [2] -0.04 | [3] 0.046 | [4] 0.083 | pinometostat 0.174 | [5] -0.118 | [6] 0.085 | [7] 0.207 | [8] 0.018 | [9] -0.051 | [10] -0.066 | Nexturastat A 0.131 | vemurafenib 0.094 | [11] -0.128 | [12] 0.244 | givinostat 0.152 | barasertib -0.116

FNTB (UniProt P49356)
Chain of UniProt P49356 (P49356 whole entry, looked up): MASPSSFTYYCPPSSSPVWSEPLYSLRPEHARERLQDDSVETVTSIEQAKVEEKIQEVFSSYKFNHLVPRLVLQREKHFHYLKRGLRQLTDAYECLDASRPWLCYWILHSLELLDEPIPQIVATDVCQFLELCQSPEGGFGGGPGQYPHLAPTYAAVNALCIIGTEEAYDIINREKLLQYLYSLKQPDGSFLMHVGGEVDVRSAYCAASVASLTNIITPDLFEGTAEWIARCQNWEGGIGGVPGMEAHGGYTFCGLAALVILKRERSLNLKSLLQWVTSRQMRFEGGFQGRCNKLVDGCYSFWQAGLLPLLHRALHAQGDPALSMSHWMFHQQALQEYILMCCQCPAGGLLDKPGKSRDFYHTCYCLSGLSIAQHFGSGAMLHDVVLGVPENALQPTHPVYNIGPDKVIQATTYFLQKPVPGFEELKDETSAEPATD
inactive: IRAK-1-4 Inhibitor I 0.017 | ibrutinib 0.309 | [1] -0.028 | ralimetinib -0.016 | [2] -0.025 | [3] 0.074 | [4] -0.033 | pinometostat -0.003 | [5] -0.146 | [6] -0.087 | [7] 0.032 | [8] -0.058 | [9] 0 | [10] 0 | Nexturastat A -0.041 | vemurafenib 0.011 | [11] -0.052 | [12] 0.029 | givinostat -0.083 | barasertib -0.034

FBXO7 (UniProt Q9Y3I1)
Chain of UniProt Q9Y3I1 (Q9Y3I1 whole entry, looked up): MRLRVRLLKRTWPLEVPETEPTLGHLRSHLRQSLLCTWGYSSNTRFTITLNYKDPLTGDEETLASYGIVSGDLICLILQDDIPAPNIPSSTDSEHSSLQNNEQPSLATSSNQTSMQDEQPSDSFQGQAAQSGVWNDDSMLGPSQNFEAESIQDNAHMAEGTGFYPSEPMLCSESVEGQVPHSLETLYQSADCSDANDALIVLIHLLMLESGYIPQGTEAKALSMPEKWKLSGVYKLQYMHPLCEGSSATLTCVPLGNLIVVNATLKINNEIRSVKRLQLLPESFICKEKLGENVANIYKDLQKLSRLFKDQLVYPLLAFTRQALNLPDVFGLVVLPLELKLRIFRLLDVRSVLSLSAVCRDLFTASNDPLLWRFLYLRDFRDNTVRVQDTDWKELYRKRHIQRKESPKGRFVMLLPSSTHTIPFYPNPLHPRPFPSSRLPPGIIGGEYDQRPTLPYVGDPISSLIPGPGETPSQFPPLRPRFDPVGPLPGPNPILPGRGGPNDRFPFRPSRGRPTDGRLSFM
inactive: IRAK-1-4 Inhibitor I -0.008 | ibrutinib 0.036 | [1] -0.024 | ralimetinib -0.005 | [2] -0.068 | [3] 0.001 | [4] -0.013 | pinometostat 0.042 | [5] -0.021 | [6] 0.044 | [7] -0.048 | [8] -0.028 | [9] 0.004 | [10] -0.014 | Nexturastat A 0.047 | vemurafenib 0.017 | [11] -0.022 | [12] -0.026 | givinostat 0.03 | barasertib 0.02

GLUD1 (UniProt P00367)
inactive: IRAK-1-4 Inhibitor I 0.02 | ibrutinib 0.04 | [1] 0.068 | ralimetinib 0.023 | [2] -0.038 | [3] -0.049 | [4] 0.012 | pinometostat 0.023 | [5] -0.076 | [6] 0.125 | [7] 0.179 | [8] -0.007 | [9] -0.054 | [10] -0.011 | Nexturastat A -0.063 | vemurafenib -0.012 | [11] -0.02 | [12] 0.136 | givinostat -0.062 | barasertib -0.007

FBXO3 (UniProt Q9UK99)
Chain of UniProt Q9UK99 (Q9UK99 whole entry, looked up): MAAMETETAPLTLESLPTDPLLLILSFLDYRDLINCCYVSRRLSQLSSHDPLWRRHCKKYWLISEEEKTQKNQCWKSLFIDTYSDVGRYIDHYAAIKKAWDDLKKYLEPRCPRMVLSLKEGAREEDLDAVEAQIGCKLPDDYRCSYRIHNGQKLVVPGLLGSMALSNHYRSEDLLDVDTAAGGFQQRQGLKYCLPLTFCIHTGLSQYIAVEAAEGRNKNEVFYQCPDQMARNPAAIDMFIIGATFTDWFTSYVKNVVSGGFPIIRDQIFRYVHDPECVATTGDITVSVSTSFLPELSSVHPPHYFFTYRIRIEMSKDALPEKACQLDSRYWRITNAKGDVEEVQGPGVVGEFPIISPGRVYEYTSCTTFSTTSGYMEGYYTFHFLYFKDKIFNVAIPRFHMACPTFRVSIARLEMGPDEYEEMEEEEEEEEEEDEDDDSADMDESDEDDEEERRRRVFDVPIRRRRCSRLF
inactive: IRAK-1-4 Inhibitor I 0.038 | ibrutinib -0.003 | [1] -0.008 | ralimetinib 0.171 | [2] 0.021 | [3] -0.014 | [4] 0.031 | pinometostat 0 | [5] 0.014 | [6] -0.047 | [7] -0.042 | [8] -0.08 | [9] 0 | [10] -0.018 | Nexturastat A -0.043 | vemurafenib -0.089 | [11] -0.025 | [12] -0.057 | givinostat 0.049 | barasertib -0.043

FUCA1 (UniProt P04066)
inactive: IRAK-1-4 Inhibitor I -0.003 | ibrutinib 0.018 | [1] -0.049 | ralimetinib -0.067 | [2] 0.056 | [3] -0.054 | [4] 0.003 | pinometostat -0.03 | [5] -0.008 | [6] -0.199 | [7] 0.03 | [8] 0.009 | [9] 0.021 | [10] 0.092 | Nexturastat A -0.054 | vemurafenib -0.007 | [11] 0.066 | [12] -0.016 | givinostat 0 | barasertib 0.012

FBL (UniProt P22087)
Chain of UniProt P22087 (P22087 whole entry, looked up): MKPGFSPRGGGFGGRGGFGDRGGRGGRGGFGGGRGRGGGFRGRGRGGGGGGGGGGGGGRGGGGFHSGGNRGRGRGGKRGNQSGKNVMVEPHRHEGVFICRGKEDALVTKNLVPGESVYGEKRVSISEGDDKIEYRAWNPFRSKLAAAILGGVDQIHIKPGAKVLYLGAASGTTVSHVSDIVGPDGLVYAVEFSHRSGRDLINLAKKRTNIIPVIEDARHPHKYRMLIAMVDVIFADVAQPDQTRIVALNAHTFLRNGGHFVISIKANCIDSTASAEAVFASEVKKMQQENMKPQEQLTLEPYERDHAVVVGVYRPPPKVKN
inactive: IRAK-1-4 Inhibitor I -0.094 | ibrutinib 0.048 | [1] -0.03 | ralimetinib 0.17 | [2] 0.146 | [3] 0.199 | [4] 0.184 | pinometostat 0.319 | [5] -0.031 | [6] 0.206 | [7] -0.039 | [8] 0.062 | [9] -0.146 | [10] -0.077 | Nexturastat A 0.243 | vemurafenib -0.11 | [11] -0.058 | [12] 0.165 | givinostat 0.138 | barasertib -0.106

IFITM3 (UniProt Q01628)
Chain of UniProt Q01628 (Q01628 whole entry, looked up): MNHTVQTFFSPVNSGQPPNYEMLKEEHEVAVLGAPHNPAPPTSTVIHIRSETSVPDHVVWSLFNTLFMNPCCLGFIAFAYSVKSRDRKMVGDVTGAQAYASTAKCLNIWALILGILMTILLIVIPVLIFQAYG
active: Nexturastat A -0.425
inactive: IRAK-1-4 Inhibitor I -0.067 | ibrutinib -0.02 | [1] -0.241 | ralimetinib 0.031 | [2] 0.108 | [3] -0.082 | [4] 0.008 | pinometostat -0.181 | [5] -0.207 | [6] 0.163 | [7] -0.058 | [8] 0.074 | [9] 0.148 | [10] -0.059 | vemurafenib 0.177 | [11] 0.2 | [12] 0.218 | givinostat -0.036 | barasertib 0.051

HIST2H2BF isoform 2 (UniProt Q5QNW6)
active: Nexturastat A 0.78
inactive: IRAK-1-4 Inhibitor I -0.165 | ibrutinib 0.148 | [1] -0.054 | ralimetinib 0.162 | [2] 0 | [3] -0.047 | [4] 0.226 | pinometostat 0.422 | [5] 0.002 | [6] 0.601 | [7] -0.094 | [8] -0.034 | [9] -0.202 | [10] -0.009 | vemurafenib -0.284 | [11] 0.529 | [12] 0.1 | givinostat 0.331 | barasertib -0.157

GALNT4 (UniProt Q8N4A0)
inactive: IRAK-1-4 Inhibitor I 0.038 | ibrutinib 0.011 | [1] -0.061 | ralimetinib -0.003 | [3] -0.041 | [4] -0.002 | pinometostat 0.014 | [5] -0.004 | [6] 0.072 | [7] 0.008 | [8] 0.017 | [9] -0.029 | [10] 0.013 | Nexturastat A -0.049 | vemurafenib -0.037 | [11] -0.001 | [12] -0.01 | givinostat 0.005 | barasertib 0.011
active: [2] -0.41

GPKOW (UniProt Q92917)
inactive: IRAK-1-4 Inhibitor I -0.016 | ibrutinib -0.005 | [1] -0.172 | ralimetinib -0.08 | [2] -0.026 | [3] -0.184 | [4] 0.006 | pinometostat 0.047 | [5] -0.034 | [6] 0.056 | [7] 0.053 | [8] -0.033 | [9] 0.062 | [10] 0.055 | Nexturastat A -0.106 | vemurafenib 0.009 | [11] 0.07 | [12] -0.058 | givinostat 0.084 | barasertib 0.027

HIP1 (UniProt O00291)
Chain of UniProt O00291 (O00291 whole entry, looked up): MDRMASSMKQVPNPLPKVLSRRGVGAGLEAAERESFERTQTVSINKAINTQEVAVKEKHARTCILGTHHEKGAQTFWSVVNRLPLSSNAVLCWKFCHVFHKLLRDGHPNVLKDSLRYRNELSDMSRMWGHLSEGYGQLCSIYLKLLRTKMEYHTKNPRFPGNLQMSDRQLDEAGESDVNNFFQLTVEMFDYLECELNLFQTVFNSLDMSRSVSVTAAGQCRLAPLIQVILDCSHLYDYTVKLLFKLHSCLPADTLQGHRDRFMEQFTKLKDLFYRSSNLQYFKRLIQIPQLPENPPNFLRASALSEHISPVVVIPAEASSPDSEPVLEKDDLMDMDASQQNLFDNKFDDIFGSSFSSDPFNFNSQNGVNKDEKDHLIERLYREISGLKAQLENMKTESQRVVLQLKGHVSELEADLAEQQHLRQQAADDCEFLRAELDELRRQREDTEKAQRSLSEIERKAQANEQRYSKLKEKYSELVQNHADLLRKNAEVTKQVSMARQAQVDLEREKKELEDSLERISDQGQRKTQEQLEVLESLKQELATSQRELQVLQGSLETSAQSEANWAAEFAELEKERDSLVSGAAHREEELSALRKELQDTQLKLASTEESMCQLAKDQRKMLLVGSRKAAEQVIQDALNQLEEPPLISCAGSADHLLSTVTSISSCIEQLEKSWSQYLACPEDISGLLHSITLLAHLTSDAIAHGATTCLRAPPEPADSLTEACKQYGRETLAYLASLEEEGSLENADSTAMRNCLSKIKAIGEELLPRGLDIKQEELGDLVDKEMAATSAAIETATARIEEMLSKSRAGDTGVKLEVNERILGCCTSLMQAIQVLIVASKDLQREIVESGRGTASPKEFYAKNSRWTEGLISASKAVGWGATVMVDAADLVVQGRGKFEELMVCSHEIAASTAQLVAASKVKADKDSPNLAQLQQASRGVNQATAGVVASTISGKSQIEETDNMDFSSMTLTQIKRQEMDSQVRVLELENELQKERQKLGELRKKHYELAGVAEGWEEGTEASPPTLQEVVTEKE
active: Nexturastat A 0.286
inactive: IRAK-1-4 Inhibitor I -0.002 | ibrutinib 0.083 | [1] -0.07 | ralimetinib -0.003 | [2] -0.035 | [3] -0.056 | [4] 0.079 | pinometostat 0.045 | [5] 0.074 | [6] 0.038 | [7] -0.086 | [8] -0.004 | [9] -0.028 | [10] 0.002 | vemurafenib -0.003 | [11] 0.056 | [12] 0.233 | givinostat 0.043 | barasertib 0.01

HOOK3 (UniProt Q86VS8)
Chain of UniProt Q86VS8 (Q86VS8 whole entry, looked up): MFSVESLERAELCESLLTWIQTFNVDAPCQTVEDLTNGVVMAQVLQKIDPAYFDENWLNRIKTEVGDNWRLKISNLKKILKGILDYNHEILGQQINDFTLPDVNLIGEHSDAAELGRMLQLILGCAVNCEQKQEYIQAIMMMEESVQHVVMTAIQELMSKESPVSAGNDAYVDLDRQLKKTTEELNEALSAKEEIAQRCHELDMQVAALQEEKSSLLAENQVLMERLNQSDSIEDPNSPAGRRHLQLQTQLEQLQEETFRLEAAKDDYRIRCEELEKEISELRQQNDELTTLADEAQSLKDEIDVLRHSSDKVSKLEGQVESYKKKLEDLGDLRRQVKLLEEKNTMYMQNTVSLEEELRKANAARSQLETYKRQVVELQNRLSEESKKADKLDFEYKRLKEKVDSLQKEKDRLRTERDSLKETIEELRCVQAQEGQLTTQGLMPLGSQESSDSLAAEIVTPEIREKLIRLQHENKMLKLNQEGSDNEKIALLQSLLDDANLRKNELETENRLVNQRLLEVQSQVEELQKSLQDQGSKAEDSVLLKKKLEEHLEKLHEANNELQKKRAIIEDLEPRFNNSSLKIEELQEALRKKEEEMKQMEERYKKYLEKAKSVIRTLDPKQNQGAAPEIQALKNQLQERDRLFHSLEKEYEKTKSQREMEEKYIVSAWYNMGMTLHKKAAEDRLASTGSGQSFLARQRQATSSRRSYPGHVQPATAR
inactive: IRAK-1-4 Inhibitor I 0.003 | ibrutinib -0.057 | [1] -0.018 | ralimetinib 0.033 | [2] -0.109 | [3] -0.138 | [4] 0.056 | pinometostat 0.024 | [5] 0.008 | [6] 0.02 | [7] -0.024 | [8] -0.023 | [9] -0.014 | [10] -0.039 | Nexturastat A 0.034 | vemurafenib -0.014 | [11] -0.001 | [12] -0.026 | givinostat 0.091 | barasertib 0.008

GSR (UniProt P00390)
Chain of UniProt P00390 (P00390 whole entry, looked up): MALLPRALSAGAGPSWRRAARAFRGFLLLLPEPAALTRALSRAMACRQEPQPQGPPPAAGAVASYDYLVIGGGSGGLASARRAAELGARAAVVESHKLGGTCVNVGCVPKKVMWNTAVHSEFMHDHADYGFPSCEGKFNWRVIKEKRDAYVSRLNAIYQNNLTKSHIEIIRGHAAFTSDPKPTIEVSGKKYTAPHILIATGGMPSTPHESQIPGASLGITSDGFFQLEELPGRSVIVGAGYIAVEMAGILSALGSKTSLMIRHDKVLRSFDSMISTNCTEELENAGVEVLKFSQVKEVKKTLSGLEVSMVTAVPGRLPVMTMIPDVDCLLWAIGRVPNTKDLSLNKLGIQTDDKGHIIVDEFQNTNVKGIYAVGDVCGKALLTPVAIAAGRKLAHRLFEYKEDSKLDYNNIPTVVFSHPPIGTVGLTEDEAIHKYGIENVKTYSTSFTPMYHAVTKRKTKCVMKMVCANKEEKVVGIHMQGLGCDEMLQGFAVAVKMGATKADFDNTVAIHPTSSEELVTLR
active: givinostat -0.253
inactive: IRAK-1-4 Inhibitor I 0.037 | ibrutinib -0.005 | [1] -0.011 | ralimetinib -0.021 | [2] -0.015 | [3] 0.082 | [4] 0.023 | pinometostat -0.05 | [5] -0.005 | [6] -0.003 | [7] -0.011 | [8] 0.022 | [9] 0.016 | [10] 0.007 | Nexturastat A -0.073 | vemurafenib -0.027 | [11] 0.02 | [12] -0.026 | barasertib -0.03
